Screening results from PubChem.
Compounds with a hit are over-represented: about 21% of the library has one in this group of screens.
CYP2C9 activ = CYP2C9 (human) activation; recombinant CYP2C9, luciferin-H conversion, luminescence; hits give high values; factor 1 = untreated enzyme, 0 = blocked; activation factor at 5 µM; P11712; 96,000 tested, 1.4% active; AID 1024;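 active = activation factor of 2 or more for CYP2C9 at a 5 µM dose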;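 note: 0 = sulfaphenazole-blocked wells and 1 = vehicle-only wells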
Target sequence (P11712 whole entry, looked up): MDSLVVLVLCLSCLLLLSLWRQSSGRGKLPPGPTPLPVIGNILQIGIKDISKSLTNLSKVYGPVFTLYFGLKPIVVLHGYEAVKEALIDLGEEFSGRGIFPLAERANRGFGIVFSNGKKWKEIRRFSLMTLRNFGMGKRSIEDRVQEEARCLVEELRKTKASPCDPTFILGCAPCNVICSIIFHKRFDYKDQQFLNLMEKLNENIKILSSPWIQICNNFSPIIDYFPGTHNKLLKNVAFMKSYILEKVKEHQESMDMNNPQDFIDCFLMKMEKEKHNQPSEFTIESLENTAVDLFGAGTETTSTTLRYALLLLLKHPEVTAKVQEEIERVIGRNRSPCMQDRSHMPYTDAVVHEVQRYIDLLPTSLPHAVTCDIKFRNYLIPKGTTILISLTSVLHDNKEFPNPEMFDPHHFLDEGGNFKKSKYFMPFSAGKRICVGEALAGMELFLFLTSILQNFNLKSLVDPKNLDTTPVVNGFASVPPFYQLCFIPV
CYP2C19 inhib = inhibitors of human CYP2C19 | P33261 | CYP2C19 Supersomes, luciferin-H EGE luminescence, 30 min | inhibition, % at 5 µM | 96,000 tested, 21% active | AID 778;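 active = CYP2C19 inhibition above a set limit at 5 µM in the primary screen, cut at about 50% in these data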;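 note: plate controls were negative control wells for no effect and 2.5 mM tranylcypromine positive control for full effect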
MRP resist rev = MRP-mediated drug resistance reversal. H69AR cells + 2 uM doxorubicin, CellTiter-Glo, 72 h. AID 602. differential viability (reversal), % at 10 µM. 85,000 tested, 0.04% active;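 active = viability drop by adding the cancer drug above about 55%, with treated viability meeting a 40% cutoff, limit read from the data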;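 note: viability without doxorubicin minus viability with 2 µM doxorubicin for each compound; larger differential means the compound sensitizes cells more to doxorubicin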
CYP2C9 inh = inhibitors of human CYP2C9; P11712; CYP2C9 Supersomes, luciferin-H conversion, luminescence; inhibition, % at 5 µM; 96,000 tested, 20% active;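 active = blocking of liver enzyme CYP2C9 beyond about 50% at 5 µM, limit read from the data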
MRP-1 activ = MRP-1 activation; H69AR cells + doxorubicin, viability rescue, CellTiter-Glo; viability increase, % at 10 µM; 140,000 tested, 0.61% active; AID 799;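 active = viability gain under doxorubicin at or above a set limit, the compound median plus 3 SD, cut at about 4.7% in these data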;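 note: MRP-1 overexpressing cells given doxorubicin 25 µM after compound pretreatment; 18-22 h compound pretreatment then 72 h with doxorubicin before readout; 0% = doxorubicin-only wells and 100% = vehicle-treated cells without doxorubicin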
CYP2C19 activ = cytochrome P450 2C19 (human) activation; P33261; recombinant CYP2C19, luciferin-H EGE luminescence; hits give high values; 0 = fully inhibited enzyme, 1 = untreated enzyme; activation factor at 5 µM; 96,000 tested, under 10 active;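 active = activation factor of at least 2 at 5 µM in the primary screen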;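 note: 0 = wells with 2.5 mM tranylcypromine and 1 = vehicle-only wells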
An asterisk follows results filed as active; . = not tested or not shown.

SMILES	CYP2C9 activ	CYP2C19 inhib	MRP resist rev	CYP2C9 inh	MRP-1 activ	CYP2C19 activ
CCCCn1c(CN(C)Cc2ccccc2)nc2c1c(=O)n(C)c(=O)n2C	0	55*	4	98*	-1	0.4
COCC(=O)Nc1nc(-c2ccccc2)c(C)s1	0.8	52*	6	18	2	0.5
Cc1ccsc1C(=O)OCc1nc2ccccc2c(=O)[nH]1	0.1	72*	17	87*	-2	0.3
CC1CCc2cc(F)ccc2N1C(=O)CCC(=O)O (stereo not drawn)	1	-2	-6	-3	-2	1
O=C(Nc1cccc(S(=O)(=O)N2CCCCC2)c1)c1ccc2c(=O)n3c(nc2c1)CCCCC3	.	.	.	.	-2	.
CCN(CC)S(=O)(=O)c1cc(NC(=O)COC(=O)c2sc3ccccc3c2Cl)ccc1C	.	.	.	.	2	.
Cc1ccc(S(=O)(=O)N(C)c2ccc(OCC(=O)NCc3ccco3)cc2)cc1	0.1	16	6	93*	-1	0.8
CCSc1ccc2nnc(-c3cccc(F)c3)n2n1	0.8	20	-12	20	-2	0.8
CCSc1nnc(NC(=O)c2cccs2)s1	0.7	8	-14	29	0	0.9
COc1ccc(S(=O)(=O)Nc2ccc(NC(C)=O)cc2)cc1OC	0.3	95*	-4	67*	0	0.1
COc1cc2c(cc1NC(=S)Nc1cccc3ccccc13)oc1ccccc12	0.9	7	.	9	-2	0.9
CCOC(=O)c1oc2cc(O)c(CC)cc2c(=O)c1-c1ccc2c(c1)OCCO2	0	34	-27	99*	-2	0.7
CCNC(=S)N(CCc1ccccc1C)Cc1cc2cc(OC)c(OC)cc2[nH]c1=O	.	.	.	.	-2	.
COc1ccccc1S(=O)Cc1ccc(C(=O)NC2CCCC2)o1 (stereo not drawn)	0.5	13	7	55*	0	0.9
Cc1cc(=O)oc2cc(OCC(=O)NCc3ccco3)ccc12	.	.	-1	.	-1	.
COc1ccccc1-c1nnc2n1N=C(C(C)(C)C)CS2	0.5	79*	-3	46	-1	0.2
Cc1cccc(C)c1N1C(=O)CC(N(O)c2ccccc2)C1=O (stereo not drawn)	0.7	97*	4	30	-3	0
COc1cc2c(C(=O)N3CCN(c4cccc(Cl)c4)CC3)cn(C)c(=O)c2cc1OC	0.6	21	.	42	-3	0.8
c1ccc2c(c1)NC1(CCCCC1)n1c-2nc2ccccc21	0.6	20	20	36	2	0.8
CCOc1ccc(-c2csc(Cn3c(CN4CCN(C)CC4)nc4ccccc4c3=O)n2)cc1	.	.	.	.	-6	.
C=CCn1c(COc2ccc(Cl)cc2)nnc1SCC(=O)N/N=C/c1ccccc1	0.9	11	.	7	0	0.9
Cc1ccc(SCC(=O)Nc2ccc(F)cc2[N+](=O)[O-])cc1C	.	.	.	.	-2	.
O=C(CCc1nc2ccccc2s1)N1CCN(S(=O)(=O)c2cccs2)CC1	0.4	70*	2	59*	0	0.3
O=C(O)C1C2C=CC(C2)C1C(=O)NCCc1ccccc1 (stereo not drawn)	0.9	3	-9	7	0	1
COc1ccc(-c2nc(CS(=O)CC(=O)NCc3ccc(Cl)cc3)c(C)o2)cc1 (stereo not drawn)	0.2	80*	4	79*	-2	0.2
SMILES	CYP2C9 activ	CYP2C19 inhib	MRP resist rev	CYP2C9 inh	MRP-1 activ	CYP2C19 activ
Cc1cc2ncn(/N=C/c3cc(Br)ccc3O)c2cc1C	0.4	31	9	61*	-2	0.7
CCOC(=O)CNC(c1ccccc1)c1cc(Br)ccc1NC(=O)OCC (stereo not drawn)	0.4	31	.	56*	0	0.7
CCN1CCN(CCC(=O)Nc2ccccc2OC)CC1	1.1	-8	9	-6	-1	1.1
COc1ccc(N(CC(=O)N2CCCCC2)S(=O)(=O)c2c(C)nn(C)c2C)cc1	1	28	16	-2	-1	0.7
CC(=O)OC(C(=O)NCc1ccco1)c1ccncc1 (stereo not drawn)	0.4	31	.	55*	-1	0.7
CC(C)c1ccccc1NC(=S)NN(Cc1ccccc1)c1ccccc1	0.5	62*	5	46	-3	0.4
O=C(CSc1nnc(NCc2ccccc2)s1)c1ccco1	0.2	62*	9	81*	0	0.4
CC(C)CNC(=O)c1cccc(NC(=O)C2CCCO2)c1 (stereo not drawn)	0.9	2	6	14	-1	1
Cc1ccc(NC(=O)CCc2ccc(S(=O)(=O)N3CCOCC3)cc2)c(C)c1	0.3	51*	.	65*	-1	0.5
CN(c1ccccc1)S(=O)(=O)c1ccc(NC(=S)NC(=O)c2ccccc2)cc1	0.3	29	.	70*	0	0.7
COc1ccc(CCNC(=O)Cn2cnc3c(nnn3Cc3ccccc3F)c2=O)cc1OC	.	.	10	.	0	.
Cc1ccccc1C(=O)c1cccn1CC(=O)NCc1ccco1	0.9	10	4	5	-2	0.9
Cc1ccc(N2CCN(S(=O)(=O)N(C)C)CC2)c(C)c1	0.4	86*	-8	64*	.	0.1
CCN1CNC(=S)N(C(C)c2ccccc2)C1 (stereo not drawn)	.	.	.	.	-2	.
O=C(c1ccc(COc2ccc(Cl)cc2)o1)N1N=C(C(F)F)CC1(O)C(F)F (stereo not drawn)	.	.	.	.	5.6*	.
O=C(NN1CCCCC1)c1ccccc1	.	.	.	.	-1	.
Cc1ccc(CSc2nc3c(c(=O)[nH]c(=O)n3C)n2CCC(C)C)cc1	0.3	61*	-10	75*	-2	0.4
Cc1cc(=O)oc(C)c1C(=O)NCCCN1CCN(c2ccccc2F)CC1	0.4	8	-8	64*	-3	0.9
CCOc1ccccc1Nc1nc(N)nc(CN(C)C2CCCCC2)n1	1	28	80*	5	-4	0.7
COCc1nnc(NC(=O)CSc2ccccc2)s1	0.6	67*	-15	40	-1	0.3
COC(=O)c1cccc(-n2cnnn2)c1	.	.	-9	.	-1	.
CCSC1=C(C#N)C(c2ccc(OC)c(OC)c2)CC(=O)N1 (stereo not drawn)	0.7	63*	2	27	-1	0.4
COc1ccc(CCNC(=O)Cn2c(-c3nonc3N)nc3ccccc32)cc1OC	0.5	89*	-10	48	-1	0.1
Cc1cc(C)n(CCCNCC(O)c2ccccc2)n1 (stereo not drawn)	1	8	7	5	-3	0.9
CCOCCCNC(=O)COc1ccc(OC)cc1	0.9	38	-7	8	-1	0.6
